PubChem BioAssay (NCATS)
“And” between values parts separate entries of the source, which are not always exact repeats. Equal values may be shown once. Inconclusive results are not listed. The source made the active and inactive calls. Unless noted, the call rests on the fitted dose curve; in most records, active means well fitted curve in the direction sought with a large enough effect; inconclusive means small, poorly fitted or top-dose-only effect, or another doubt; inactive means no such curve, though single readings can be large; an effect the other way counts as inactive or inconclusive.

Assays:
[1] = tested on: Zika virus NS2B-NS3 protease (linked construct); assay: Primary screen NINDS Rhodamine qHTS for Zika virus inhibitors (AID 1347160); further: nearly all actives have a fitted effect of over 55% in size; on activity change, negative = inhibition: on the % scale 0 is the no-effect control and ±100 the full control effect
Method in brief: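 Kinetic fluorescence (Ex 480 nm, Em 540 nm) over 15 min with 1.5 microM Rhodamine110 peptide and 25 nM linked protease.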

[2] = target: Calcium and integrin-binding protein 1 (Homo sapiens) (UniProt Q99828); assay: Primary qHTS for Identification of Calcium Integrin Binding Protein 1 (CIB1) Competitor (AID 1508620);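 further: GST tagged CIB1 binding a fluorescein labelled alphaIIb integrin peptide tracer; top concentration of the series differs between compounds; on the % scale 0 is the no-effect control and ±100 the full control effect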
Method in brief: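 CIB1-GST (1 uM final) and compound incubated 15 min at room temperature before adding FITC-alphaIIb peptide tracer (100 nM final). Competition for binding read by fluorescence polarization (ex 480, em 540) after another 15 min at room temperature.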

[3] = Primary qHTS for inhibitors of nuclear receptor binding SET domain protein 2 (NSD2) in an isogenic RCH-ACV NSD2 p.E1099K mutant (9B) (AID 1645876); further: potency means the concentration at half of the fitted maximal effect; nearly all actives have a fitted effect of over 70% in size
[4] = Primary qHTS for inhibitors of nuclear receptor binding SET domain protein 2 (NSD2) in an RCH-ACV wild type WT cells (2C) (AID 1645877); further: potency means the concentration at half of the fitted maximal effect; nearly all actives have a fitted effect of over 70% in size
[5] = target: Glutathione peroxidase 1 (Homo sapiens) (UniProt P07203); assay: Primary qHTS Assay for Inhibitors of Recombinant Selenoprotein Glutathione Peroxidase 1 (GPX1) (AID 1845191); further: nearly all actives have a fitted effect of over 65% in size
Method in brief: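 10 nM GPX1 + cpd, 30 min RT; start w/ 1 mM GSH, 0.5 mM cumene hydroperoxide, 0.5 mM NADPH, 100 nM GR, 0.01% BSA; buffer 50 mM Tris-HCl pH 7.5, 2 mM EDTA, 150 mM NaCl; Fl 340/450, 0 & 15 min.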

[6] = target: Phospholipid hydroperoxide glutathione peroxidase GPX4 (Homo sapiens) (UniProt P36969); assay: Primary qHTS Assay for Inhibitors of Recombinant Selenoprotein Glutathione Peroxidase 4 (GPX4) (AID 1845192); conditions: outcome: dose series up to 50 µM unless noted; further: nearly all actives have a fitted effect of over 65% in size; on activity change, negative = inhibition: on the % scale 0 is the no-effect control and ±100 the full control effect
Method in brief: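 NADPH consumption, followed by fluorescence at 340/450 nm between 0 and 15 min, reports GPX4 activity via coupled glutathione reductase (100 nM). Enzyme 200 nM was pre-exposed to compound 30 min; 0.5 mM cumene hydroperoxide and 1 mM GSH served as substrates.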

[7] = target: Luciferin 4-monooxygenase (Photinus pyralis) (UniProt P08659); assay: Primary firefly luciferase (FLuc) qHTS assay for identification of artifact compounds. (AID 1845220); further: nearly all actives have a fitted effect of over 60% in size;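 on activity change, negative = inhibition: plate controls were DMSO vehicle for no effect and no enzyme for full effect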
Method in brief: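 Cell-free, 1536-well qHTS. Buffer pH 7.6 with 0.01% Tween-20 and 0.05% BSA; 10 uM D-luciferin, 10 uM ATP; 10 nM P. pyralis luciferase; luminescence after 5 min.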

[8] = Primary fluorescence-based thiol-reactive (MSTI) qHTS assay for identification of artifact compounds. (AID 1845221);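 further: thiol-reactive compounds lower the probe fluorescence signal; nearly all actives have a fitted effect of over 65% in size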
Method in brief: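 Thiol-reactive compounds detected by quenching of 4 uM MSTI fluorescence (525/598 nm) after 1 h room-temperature dark incubation in PBS pH 7.4, 2% DMSO. qHTS titration; percent inhibition Hill-fitted against Acetyl-MSTI/MSTI controls.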

CASKI = assay: Primary qHTS to identify gynecologic anti-cancer compounds using libraries of approved drugs and bioactive compounds (AID 1345084); conditions: Gynecologic cancer cell panel viability, ATPlite luminescence, 48 h; series mostly up to 57.5 µM; further: nearly all actives have a fitted effect of over 55% in size; further: potency means the concentration at half of the fitted maximal effect; on activity change, negative = cytotoxicity: on the % scale 0 is the no-effect control and ±100 the full control effect
Method in brief: (§1)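 Five-point cytotoxicity, 48 h drug exposure at 37 C, 5% CO2, on cells seeded 16 h beforehand. ATP content read by ATPlite luminescence.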

Es-2 = assay: as above; conditions: Gynecologic cancer cell panel viability, ATPlite luminescence, 48 h; series mostly up to 57.5 µM
Method in brief: as §1

HeLa = assay: as above; conditions: Gynecologic cancer cell panel viability, ATPlite luminescence, 48 h; series mostly up to 57.5 µM
Method in brief: as §1

Hek293T = assay: as above; conditions: Gynecologic cancer cell panel viability, ATPlite luminescence, 48 h, control line for the selectivity index; series mostly up to 57.5 µM
Method in brief: as §1

JEG-3 = assay: as above; conditions: Gynecologic cancer cell panel viability, ATPlite luminescence, 48 h; series mostly up to 57.5 µM
Method in brief: as §1

OV90 = assay: as above; conditions: Gynecologic cancer cell panel viability, ATPlite luminescence, 48 h; series mostly up to 57.5 µM
Method in brief: as §1

Tov-21-G = assay: as above; conditions: Gynecologic cancer cell panel viability, ATPlite luminescence, 48 h; series mostly up to 57.5 µM
Method in brief: as §1

Tov112D = assay: as above; conditions: Gynecologic cancer cell panel viability, ATPlite luminescence, 48 h; series mostly up to 57.5 µM
Method in brief: as §1

[9] = P-glycoprotein substrates identified in KB-8-5-11 adenocarcinoma cell line, qHTS therapeutic library screen (AID 1346987); further: nearly all actives have a fitted effect of over 65% in size; further: potency means the concentration at half of the fitted maximal effect
Method in brief: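 P-gp-mediated resistance screen: KB-8-5-11 cells treated 72 h with compounds in dose-response. CellTiter-Glo viability.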

C33A = assay: Primary qHTS to identify gynecologic anti-cancer compounds using libraries of approved drugs and bioactive compounds (AID 1345084); conditions: Gynecologic cancer cell panel viability, ATPlite luminescence, 48 h; series mostly up to 57.5 µM; further: nearly all actives have a fitted effect of over 55% in size; further: potency means the concentration at half of the fitted maximal effect
Method in brief: as §1

[10] = tested on: Nanoluciferase (engineered Oplophorus gracilirostris luciferase); assay: Primary Nanoluciferase (NLuc) qHTS assay for identification of artifact compounds. (AID 1845222);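 further: 0% = DMSO and -100% = no enzyme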
Method in brief: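 Compounds are pinned into diluted (1:55) conditioned medium of NLuc-expressing S16 cells and held 15 min at room temperature protected from light. Nano-Glo substrate follows, and luminescence is read 5 min later.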

[11] = qHTS drug screen for cell cycle checkpoint inhibitors in PARPi-resistant BRCA-mutant ovarian cancer cell lines. (AID 1963452; calls by dose curve); conditions: PEO1/OlaR viability, CellTiter-Glo luminescence, 96 h, stronger effect = lower value
Method in brief: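 PEO1, PEO4 and PEO1/OlaR ovarian cancer cells, 600 per well, exposed 96 h at 37C to a dilution series. Viability read by CellTiter-Glo luminescence, normalized to DMSO and empty wells; activity summarized as Z-AUC.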

[12] = measured here: PEO1 parental Z-AUC

Sequence of Phospholipid hydroperoxide glutathione peroxidase GPX4 (Homo sapiens) (P36969 whole entry, looked up): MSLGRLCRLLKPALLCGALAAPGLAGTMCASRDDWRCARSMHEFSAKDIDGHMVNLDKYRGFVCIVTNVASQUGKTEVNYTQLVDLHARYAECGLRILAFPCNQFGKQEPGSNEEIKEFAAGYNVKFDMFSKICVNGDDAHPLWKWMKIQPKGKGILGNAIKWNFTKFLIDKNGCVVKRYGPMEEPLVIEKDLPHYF
Sequence of Glutathione peroxidase 1 (Homo sapiens) (P07203 whole entry, looked up): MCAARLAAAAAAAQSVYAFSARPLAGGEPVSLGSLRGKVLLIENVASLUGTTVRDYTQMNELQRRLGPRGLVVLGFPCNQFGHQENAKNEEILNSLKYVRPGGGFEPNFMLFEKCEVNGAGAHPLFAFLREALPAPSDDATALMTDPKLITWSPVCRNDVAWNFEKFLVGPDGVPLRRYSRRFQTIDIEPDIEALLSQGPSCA
Sequence of Calcium and integrin-binding protein 1 (Homo sapiens) (Q99828 whole entry, looked up): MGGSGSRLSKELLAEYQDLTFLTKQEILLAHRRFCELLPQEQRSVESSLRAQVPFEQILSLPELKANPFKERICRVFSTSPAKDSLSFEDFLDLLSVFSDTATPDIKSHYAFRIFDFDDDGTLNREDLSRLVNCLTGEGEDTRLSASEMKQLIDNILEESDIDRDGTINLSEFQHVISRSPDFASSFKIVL

COC1CC(=O)C23C(=O)NC(CC(C)C)C2C(C)C(C)=CC3/C=C(\C)CCC(O)C1O (configuration not stated)
inactive: Potency [1] | outcome [2] | Potency [5] | Potency [6] | Potency [7] | Potency [8] | Potency (CASKI) | Potency (Es-2) | Potency (HeLa) | Potency (Hek293T) | Potency (JEG-3) | Potency (OV90) | Potency (Tov-21-G) | Potency (Tov112D)
active: Potency [3] 3.99 µM | Potency [4] 2.24 µM

COc1cc2nc(N3CCN(C)CC3)nc(NC3CCN(Cc4ccccc4)CC3)c2cc1OC
inactive: Potency [1] | outcome [2] | Potency [5] | Potency [7] | Potency [8] | Potency (C33A) | Potency (HeLa) | Potency (Hek293T)
active: Potency [9] 16.4 µM | Potency [3] 6.49 µM | Potency [4] 5.78 µM | Potency (OV90) 22.4 µM

CC1CCC2(NC1)OC1CC3C4CC=C5CC(O[C@@H]6O[C@H](CO)[C@@H](O[C@@H]7O[C@@H](C)[C@H](O)[C@@H](O)[C@H]7O)[C@H](O)[C@H]6O[C@@H]6O[C@@H](C)[C@H](O)[C@@H](O)[C@H]6O)CCC5(C)C4CCC3(C)C1C2C (some centres not stated)
inactive: Potency [1] | outcome [2] | Potency [5] | Potency [6] | activity change, negative = inhibition [7] -5.29% [at 11.6 µM] | activity change, negative = thiol reactive [8] 179% [at 11.5 µM] | activity, negative = inhibition [10] -1.63% [at 11.6 µM] | activity change, negative = cytotoxicity (CASKI) -25.1% [at 11.6 µM] | activity change, negative = cytotoxicity (HeLa) -18.6% [at 11.6 µM] | activity change, negative = cytotoxicity (Hek293T) -11.9% [at 11.6 µM] | activity change, negative = cytotoxicity (JEG-3) 4.54% [at 11.6 µM] | activity change, negative = cytotoxicity (Tov-21-G) -23.3% [at 11.6 µM] | activity change, negative = cytotoxicity (Tov112D) -18.2% [at 11.6 µM]
active: Potency [3] 3.46 µM | Potency [4] 3.88 µM

C=CC(=O)Nc1cccc(Nc2nc(Nc3ccc(Oc4ccnc(C(=O)NC)c4)cc3)ncc2F)c1
-0.105: Z-AUC [11, 12]
-0.427: Z-AUC ([11]; measured here: PEO4 Z-AUC)
inactive: Potency [1] | outcome [2] | Potency [5] | Potency [6] | Potency [7] | Potency [8] | Potency [10] | Z-AUC [11] -0.493 | Potency (C33A) | Potency (CASKI) | Potency (JEG-3) | Potency (OV90)
active: Potency [3] 10.3 µM and 5.9 µM | Potency [4] 10.3 µM and 6.61 µM

CCOP(=O)(Cc1ccc(C(=O)Nc2ccc(Br)cc2C#N)cc1)OCC
inactive: Potency [1] | outcome [2] | Potency [5] | Potency [6] | Potency [7] | Potency [8] | Potency (CASKI) | Potency (Es-2) | Potency (HeLa) | Potency (Hek293T) | Potency (JEG-3) | Potency (OV90) | Potency (Tov-21-G) | Potency (Tov112D)

CC(=O)Nc1nc2c(Oc3cc(-c4ccc(C(F)(F)F)cc4)ncn3)cccc2s1
active: Potency [3] 6.49 µM | Potency [4] 4.09 µM | Potency (Tov-21-G) 22.4 µM
inactive: outcome [2] | Potency [5] | Potency [6] | Potency [8] | Potency (C33A) | Potency (JEG-3) | Potency (Tov112D)

CCOc1cc(CNC2CCCC2)cc(Cl)c1OCc1ccc(Cl)cc1
inactive: Potency [1] | outcome [2] | Potency [5] | Potency [6] | Potency [8] | Potency [10] | Potency (JEG-3)
active: Potency [3] 11.5 µM | Potency [4] 14.5 µM

Fc1ccc(C2CCNC[C@H]2COc2ccc3c(c2)OCO3)cc1 (some centres not stated)
active: Potency [3] 18.3 µM | Potency [4] 11.5 µM | Potency (Es-2) 22.4 µM
inactive: Potency [1] | outcome [2] | Potency [6] | Potency [7] | Potency [8] | Potency [10] | Potency (HeLa) | Potency (Hek293T) | Potency (JEG-3) | Potency (Tov112D)

COC(=O)/C=C/C(=O)N(O)CCCCNCc1ccc(COC(=O)Nc2cccc3ccccc23)cc1
0.131: Z-AUC ([11]; measured here: PEO4 Z-AUC)
inactive: Potency [1] | outcome [2] | Potency [5] | Potency [6] | Potency [7] | Potency [8] | Potency [10] | Z-AUC [11] 0.336 | Potency (HeLa) | Potency (JEG-3) | Potency (OV90) | Potency (Tov-21-G) | Potency (Tov112D)
0.0181: Z-AUC [11, 12]
active: Potency [3] 9.34 µM

NC(=Nc1ccc(CCNCc2cccc(Cl)c2)cc1)c1cccs1
inactive: Potency [1] | outcome [2] | Potency [5] | Potency [6] | Potency [7] | Potency [8] | Potency (Es-2) | Potency (HeLa) | Potency (Hek293T) | Potency (Tov-21-G) | Potency (Tov112D)
active: Potency [9] 23.1 µM | Potency [3] 11.5 µM | Potency [4] 11.5 µM

O=C(/C=C/n1cnc(-c2cc(C(F)(F)F)cc(C(F)(F)F)c2)n1)NNc1cnccn1
active: Potency [3] 1.63 µM | Potency [4] 2.05 µM
inactive: outcome [2] | Potency [5] | Potency [6] | Potency [7] | Potency [8] | Potency (C33A) | Potency (CASKI) | Potency (HeLa)

CN(C)CCCCCCNC(=O)c1cccc(-c2cc(O)c3ncccc3c2)c1
active: Potency [9] 8.2 µM | Potency [3] 11.5 µM | Potency [4] 7.28 µM
inactive: Potency [1] | Potency [5] | Potency [6] | Potency [7] | Potency [10] | Potency (HeLa) | Potency (JEG-3) | Potency (OV90)

C[C@@H]1CCNC(=O)c2cc3ccc(C(=O)Nc4nc5ccccc5n4CCCN(C)C)cc3n21
inactive: Potency [9] | Potency [1] | outcome [2] | Potency [5] | Potency [6] | Potency [8] | Potency [10] | Z-AUC [11] -0.825 | Potency (Es-2) | Potency (HeLa) | Potency (Hek293T)
active: Potency [3] 16.3 µM | Potency [4] 14.8 µM
-0.925: Z-AUC [11, 12]
-1.11: Z-AUC ([11]; measured here: PEO4 Z-AUC)

O=C(C1=CCN2c3c(cccc31)OC[C@H]2CN1CCOCC1)c1cccc2ccccc12
inactive: Potency [1] | outcome [2] | Potency [5] | Potency [6] | Potency [7] | Potency [8] | Potency [10] | Potency (CASKI) | Potency (Hek293T) | Potency (JEG-3)

COc1ccccc1-c1cc(Nc2cccc(CS(N)(=O)=O)c2)ncn1
active: Potency [3] 4.09 µM | Potency [4] 2.9 µM | Potency (HeLa) 22.4 µM | Potency (Hek293T) 20 µM
inactive: Potency [9] | Potency [1] | outcome [2] | Potency [5] | Potency [6] | Potency [8] | Potency [10]
